Source: PubChem
In the library only some 4.2% were active in any assay of this set; here they are far more common.
SW480 rerep – induces DNA re-replication in SW480 colon adenocarcinoma cells; actives 1.8% (n = 340,000); Potency, µM (titrated, usually from 46.1 µM), for inactives: at the top dose re-replication activation, usual class: activators; SW480 DNA re-replication, Hoechst DNA content imaging, 48 h; AID 624297; also: % of control where 0% means no effect; nearly all actives have a fitted effect of over 55% in size
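Compounds, transferred as 23 nL by pin tool, were incubated with cells for 48 hr; DNA content per nucleus was then quantified by Hoechst staining and fluorescence plate imaging.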
Integrin act MD – activates integrin-mediated alleviation for muscular dystrophy. alpha7betagal myoblasts, beta-gal FDG fluorescence, 48 h. Potency, µM (titrated, usually from 38.3 µM), for inactives: top-dose activation, most hits filed as activators. actives 0.064% (n = 350,000). AID 624291;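 also: 100% = response of the positive control SU9516; nearly all actives have a fitted effect of over 60% in size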
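alpha7betagal+/- myoblasts (passage 13, 250/well) treated 48 h at 37C with compounds at 1:260 dilution of DMSO stock. Lysed, then beta-galactosidase activity read as FDG fluorescence (ex 480/em 540) after 30 min, with pre-read for autofluorescence.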
Mito fusion yeast – inhibitors of mitochondrial division or activators of mitochondrial fusion | actives 0.23% (n = 320,000) | S. cerevisiae fusion-defective mutant growth rescue, CellTiterGlo 48 h | Potency, µM (titrated, usually from 46.1 µM), inactives show at the highest dose growth rescue (activation), actives largely listed as activators; also: % of control where 0% means no effect; nearly all actives have a fitted effect of over 45% in size
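Read-out: ATP-based luminescence (CellTiterGlo, 10 min ambient) reporting growth of fusion-defective ts yeast after 48 hours at 37C on glycerol/ethanol YPEG medium in the presence of compound.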
AT treatment – potential ataxia-telangiectasia treatment | actives 0.19% (n = 320,000) | F2112 A-T fibroblasts, KAP-1 phosphorylation AlphaLISA; neocarzinostatin DNA damage 30 min before lysis | AID 485349 | Potency, µM (doses to about 57.5 µM), for the others: at the top dose activation, most hits filed as activators; also: % of control where 0% means no effect; nearly all actives have a fitted effect of over 45% in size
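hTERT-immortalized A-T patient fibroblasts (F2112), 500 cells/well in OPTI-MEM, 1% FBS, got compounds for 60 min, then NCS for 30 min at 37C. Lysates were then assayed for phospho-KAP-1 by AlphaLISA (anti-pKAP1 donor, anti-KAP1 acceptor beads), 6 hr at 25C.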
MCF10A rerep – inducers of DNA re-replication in MCF 10A breast cells; MCF 10A DNA re-replication, Hoechst nuclear intensity, 48 h; Potency, µM (series often up to 46.1 µM), for the others: at the highest dose activity, positive = re-replication, most hits filed as activators; actives 2.9% (n = 350,000); AID 624296; also: % of control where 0% means no effect; nearly all actives have a fitted effect of over 50% in size
* marks the source's active call; other numbers are inactive results; ? = inconclusive; . = no result given; [ ] = remark or other dose. Calls follow the shape of the dose curve; as a rule, active = well fitted activation curve with a large enough effect; inconclusive = small, poorly fitted or top-dose-only effect; inactive = no such curve, though single readings can be large or run the other way. Potency is read from the fitted curve at half-maximal effect.

SMILES	SW480 rerep	Integrin act MD	Mito fusion yeast	AT treatment	MCF10A rerep
CN(CC(=O)Nc1ccc(F)cc1)C(=O)COC(=O)c1nc(Cl)ccc1Cl	.	11%	.	.	.
Cc1nn(-c2ccc(F)cc2)c(C)c1CN1CCN(CCc2ccccc2)C(CCO)C1 (stereo not drawn)	-11%	-43%	-8%	-1%	?
CCc1cc2c(C)cc(=O)oc2cc1OC(=O)C1CCCN1C(=O)OC(C)(C)C (stereo not drawn)	18µM*	-31%	5%[9.22 µM]	1%	11%
CCOc1cc2c3c(c1)C1(Nc4ccccc4S1)C(=O)N3C(C)(C)CC2C (stereo not drawn)	?	-5%	?	-3%	21µM*
COc1ccc(-c2cc(C(=O)N3CCN(c4ccccn4)CC3)c3ccccc3n2)cc1	21µM*	-17%	18%	4%	?
CN1/C(=C\C(=O)c2cccs2)C(C)(C)c2ccccc21	?	-6%	?	10%	4.1µM*
O=C(CNC(=O)c1ccccc1F)NCCN1C(=O)S/C(=C\c2ccccc2Cl)C1=O	-5%	-22%	-4%	1%	4%
CC(C)CCNC1=CC(=O)CC(c2ccccc2)C1 (stereo not drawn)	18µM*	-34%	-1%	5%	?
BrC(=C\c1ccccc1)/C=N/Nc1nc(N2CCOCC2)nc(N2CCOCC2)n1	-14%	-50%	6%	-3%	?
CC(C)=NNC(=O)C1=NNC(=O)C1	-20%	?	-1%	6%	2%
CSc1nc(N)c2ncn([C@@H]3O[C@H](COP(=O)(O)OP(=O)(O)OP(=O)(O)O)[C@@H](O)[C@H]3O)c2n1	.	.	-49%	.	.
CCOc1ccc(C(=O)C[n+]2ccccc2C)cc1	-10%	0%	-21%	-1%	2%
COc1ccc(S(=O)(=O)N2CCOC2CNC(=O)C(=O)NCCc2ccccc2)cc1 (stereo not drawn)	-4%	-9%	-1%	6%	-9%
O=C(NC(=S)NCCC1=CCCCC1)c1ccc(Br)o1	-1%	7.1µM*	0%	8%	12%
O=C(NCCO)C(F)(F)C(F)(F)C(F)(F)OC(F)(C(=O)NCCO)C(F)(F)F (stereo not drawn)	-1%	18%	-1%	.	0%
Cc1ccc(S(=O)(=O)N2CC3(O)CN(C(=O)OC(C)C)N(C(=O)OC(C)C)CC3(OC(=O)NCc3ccccc3)C2)cc1 (stereo not drawn)	.	-17%	.	.	.
Cc1ccc(S(=O)(=O)N(C)C)cc1NC(=S)N(CCC#N)Cc1cccnc1	-6%	7%	7.1µM*	1%	21%
Cc1oc(-c2ccc(-c3ccccc3)cc2)nc1CN(C)C1CCOC1 (stereo not drawn)	16µM*	-3%	0%	11%	?
COCCNC(=O)Cn1cnc([N+](=O)[O-])n1	-3%	2%	-14%	4%	-48%
C/C(=N\NC(=O)c1c(C)nc2ccccn12)c1ccco1	0%	2%	4%	0%	0%
O=C(CCCCCn1c(=S)[nH]c2cc3c(cc2c1=O)OCO3)N1CCN(C(=O)c2ccco2)CC1	1%	-10%	1%	-1%	-181%[0.0737 µM]
CCN1CCN(CCNC(=O)c2ccc(/C=C3/Sc4ccccc4N(Cc4ccccc4C)C3=O)cc2)CC1	7.3µM*	-49%	-7%	-10%	18µM*
CCOC(=O)C1(Cc2ccccc2Cl)CCN(Cc2csc(C(C)=O)c2)CC1	2%	32%	-5%	1%[11.5 µM]	10%
c1ccc2c(-c3csc(-c4ccncc4)n3)c[nH]c2c1	21µM*	-61%	-39%	5%	?
CC(C)=Nc1ccccc1C1COC(=O)C1=N (stereo not drawn)	0.52µM*	-2%	-13%	2%	-70%
SMILES	SW480 rerep	Integrin act MD	Mito fusion yeast	AT treatment	MCF10A rerep
O=C(Nc1ccc(Cl)cn1)C1CCN(c2ncnc3c2nc2n3CCCCC2)CC1	?	-31%	-3%	0%	?
COc1cccc(C2/C(=C(/O)c3ccc4c(c3)OCO4)C(=O)C(=O)N2CCN2CCOCC2)c1 (stereo not drawn)	-11%	-27%	6%	-5%	20%
CC(=O)NC(=S)Nc1cccc2c(C)cc(C)nc12	13%	19%	10%	10%	0%
CCNC(=O)N1C[C@H]2CON(C)[C@H]2C[C@H]1c1ccccc1Br	.	2%	.	.	.
NC(=O)c1cc(Cc2ccccc2)sc1NC(=O)c1ccco1	17%	-8%[7.66 µM]	16µM*	12%	?
CCN(CC(=O)Nc1cc(Cl)ccc1C)C(=O)C1CC(=O)N(Cc2ccccc2)C1 (stereo not drawn)	0.16µM*	7%	-7%	-8%	?
CC1(C2CCCC2)NC(=O)NC1=O (stereo not drawn)	-2%	25%	.	.	0%
Cc1ccc(NC2=CC(=O)CC(c3ccc(Cl)cc3)C2)cc1 (stereo not drawn)	10%	-12%	9%	-3%	25%
CCc1cc(-c2nc(N)ncc2-c2ccc(Br)cc2)c(O)cc1OC	7%	-43%	?	?	18µM*
Cc1csc(=O)n1CC(=O)OCC(=O)c1c(N)n(CC(C)C)c(=O)n(C)c1=O	6.5µM*	-41%	-1%	-2%	?
Cc1nc2ccccc2c(=O)n1/N=C/c1ccc2ccccc2c1O	16µM*	-31%	2%	5%	2%
COc1cc(C=O)c(Br)cc1OCc1ccc(C)cc1	?	-8%	4%	4%	9.2µM*
O=S(=O)(Nc1cc(Sc2cccc3cccnc23)c(O)c2ccccc12)c1ccc(F)cc1	0.73µM*	-52%	-15%	-7%	10µM*
N#CC1(NC(=O)Cn2cc(C(F)(F)F)ccc2=O)CCCC1	-6%	19%	-3%	-1%	1%
CCOC(=O)c1cnc2ccc(OCC)cc2c1NCc1ccccc1	-2%	-27%	-5%	-3%	21µM*
Cc1nc2ccccc2c2c(N)cccc12	-5%	12%	.	.	-4%
COc1ccc(OC)c(/C=N/NC(=O)CCN2CCN(C(c3ccccc3)c3ccccc3)CC2)c1	7%	-8%	7%	0%	15µM*
CN1CCN(C(=O)/C(=C\c2ccccc2)c2ccccc2)CC1	17%	-8%	-1%	0%	-8%
COc1ccc2c(c1)c(CC(=O)Nc1nnc(C3CC3)s1)c(C)n2C(=O)c1ccc(Cl)cc1	?	-48%	8%	5%	10µM*
CN(Cc1ccccc1)C(=O)c1cccc(NC(=O)Cc2ccc(NC(=O)C3CCN(C(=O)CCc4ccccc4)CC3)cc2)c1	4%	-4%	.	.	0%
Cc1ccccc1/C=N/Nc1ccnc2cc(Cl)ccc12	?	-57%	-22%	1%	18µM*
C[C@]12CC[C@H](O)CC1=CCC1C2CC[C@@]2(C)C1CC[C@@H]2NCc1ccccc1 (stereo partly drawn)	.	-31%	.	.	.
Cc1ccc(S(=O)(=O)c2c(N)n(CCC(C)C)c3nc4ccccc4nc23)cc1	16µM*	-74%	7%	-4%	?
